The target in assay [1] is Peroxisome proliferator-activated receptor delta (Homo sapiens) (UniProt Q03181). Nature of the assay: qHTS assay to identify small molecule agonists of the peroxisome proliferator-activated receptor delta (PPARd) signaling pathway (AID 743212; calls by dose curve;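 further: HEK293H cells with PPARd UAS beta-lactamase reporter GeneBLAzer system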). An outline of the steps: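 Beta-lactamase reporter read by fluorescence (LiveBLAzer B/G FRET, 2 h, room temperature). Test agents, in DMSO, incubated at 37 C with PPARd-bla HEK293H cells.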

Assay [2] can be described thus: qHTS assay to identify small molecule antagonists of the peroxisome proliferator-activated receptor delta (PPARd) signaling pathway - cell viability counter screen (AID 743213). Further: nearly all actives have a fitted effect of over 50% in size. An outline of the steps: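 Agonist-stimulated (L165041, 300 nM final) HEK293H PPARd UAS-bla cells are exposed to compounds for 17 h at 37 C, and ATP-based luminescence (CellTiter-Glo) from the same wells reports cytotoxicity.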

The target in assay [3] is Peroxisome proliferator-activated receptor delta (Homo sapiens) (UniProt Q03181). Nature of the assay: qHTS assay to identify small molecule antagonists of the peroxisome proliferator-activated receptor delta (PPARd) signaling pathway (AID 743215; active means well fitted inhibition curve with a large enough effect in the signal ratio in the repeat runs, not every such curve was filed as active; the % refers to the signal ratio; further: potency means the concentration at half of the fitted maximal effect). The method, boiled down: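 Agonist L165041 (300 nM final) added with compound to PPARd-bla HEK293H UAS-bla reporter cells; 17 h incubation at 37 C. Read-out: LiveBLAzer FRET substrate, 2 h at room temperature, fluorescence intensity.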

The nature of assay [4]: qHTS assay to identify small molecule antagonists of the farnesoid-X-receptor (FXR) signaling pathway - cell viability counter screen (AID 743221; active means well fitted cell-killing curve with a large enough effect in the repeat runs, not every such curve was filed as active; further: nearly all actives have a fitted effect of over 50% in size). The method, boiled down: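 Luminescence from CellTiter-Glo measures cytotoxicity in GeneBLAzer FXR-UAS-bla HEK 293T cells. Cells were exposed to compounds with 50 uM chenodeoxycholic acid (final) for 16 h at 37 C, in wells also used for the reporter readout.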

Assay [5] addresses Vitamin D3 receptor (Homo sapiens) (UniProt P11473). Briefly: qHTS assay to identify small molecule agonists of the vitamin D receptor (VDR) signaling pathway (AID 743222; calls by dose curve). The method, boiled down: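 Agonist mode, beta-lactamase reporter: fluorescence from LiveBLAzer B/G FRET substrate (2 h, room temperature) read after 16 h compound treatment at 37 C of VDR-bla cells, which were pre-incubated 4 h after seeding.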

Assay [6] has the same target. Nature of the assay: qHTS assay to identify small molecule antagonists of the vitamin D receptor (VDR) signaling pathway (AID 743223; active means well fitted inhibition curve with a large enough effect in the signal ratio in the repeat runs, not every such curve was filed as active; the % refers to the signal ratio). An outline of the steps:
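Antagonist mode uses 1alpha,25-dihydroxyvitamin D3 at 3 nM final as stimulus. VDR-bla cells receive compounds in DMSO, incubate 16 h at 37C, then a beta-lactamase FRET substrate for 2 h at room temperature before fluorescence measurement.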

A short description of assay [7]: qHTS assay to identify small molecule agonists of the vitamin D receptor (VDR) signaling pathway - cell viability counter screen (AID 743224). Further: nearly all actives have a fitted effect of over 50% in size. Further: potency means the concentration at half of the fitted maximal effect. The method, boiled down: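 Counter screen run in the same wells as the VDR-bla reporter assay: CellTiter-Glo luminescence, 30 min at room temperature, after 16 h compound treatment at 37C of cells pre-plated for 4 h.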
Assay [8] is described as follows: qHTS assay to identify small molecule agonists of the endoplasmic reticulum stress response signaling pathway (AID 1159516; active means well fitted activation curve with a large enough effect in the signal ratio in the repeat runs, not every such curve was filed as active; the % refers to the signal ratio). An outline of the steps:
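Ratiometric FRET readout (405 nm excitation; 460 and 530 nm emission) of a beta-lactamase gene driven by the ER stress response element, after 2 hr substrate loading. HeLa ESRE-bla cells were seeded overnight and treated with compounds for only 5 hr at 37 C.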

Assay [9] can be described thus: qHTS assay to identify small molecule agonists of the endoplasmic reticulum stress response signaling pathway - cell viability counter screen (AID 1159517; calls by dose curve; further: nearly all actives have a fitted effect of over 50% in size; further: potency means the concentration at half of the fitted maximal effect). The method, boiled down:
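Cytotoxicity of test compounds toward ESRE-bla HeLa cells was assessed after 5 hr exposure. The luminescent CellTiter-Glo signal was measured 30 min after reagent addition.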

Assay [10] can be described thus: qHTS assay to identify small molecule antagonists of the retinoid-related orphan receptor gamma (ROR-gamma) signaling pathway - cell viability counter screen (AID 1159520). Further: nearly all actives have a fitted effect of over 50% in size. An outline of the steps: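 Tet-on ROR gamma CHO cells (1,000/well) were plated 4 hr, given compounds in DMSO for 2 hr at 37 C, then induced with 1 uM final doxycycline for 16 hr. Viability was read as ATP by CellTiter-Glo luminescence after 30 min.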

Assay [11] addresses Nuclear receptor ROR-gamma (Homo sapiens) (UniProt P51449). Nature of the assay: qHTS assay to identify small molecule antagonists of the retinoid-related orphan receptor gamma (ROR-gamma) signaling pathway (AID 1159521; further: nearly all actives have a fitted effect of over 50% in size; further: potency means the concentration at half of the fitted maximal effect). An outline of the steps:
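CHO Tet-on RORγ, RORE-luc reporter. Cpd 2 h pre-incubation, then dox hyclate 1 uM final, 16 h, 37 C/5% CO2. ONE-Glo luminescence; decrease = antagonist.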

Assay [12] is described as follows: qHTS assay to identify small molecule agonists of the AP-1 signaling pathway - cell viability counter screen (AID 1159525; calls by dose curve; further: nearly all actives have a fitted effect of over 55% in size). An outline of the steps:
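Each titration point was normalised to DMSO and tetra n-octyl ammonium bromide controls. The read was Cell Titer Glo luminescence after 30 min at RT, following 5 h compound exposure of ME-180 AP-1-bla cells at 37 °C.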

Assay [13] in a line: qHTS assay to identify small molecule agonists of the AP-1 signaling pathway (AID 1159526; calls by dose curve).
Assay [14] has as its target Retinoic acid receptor RXR-alpha (Homo sapiens) (UniProt P19793). Nature of the assay: qHTS assay to identify small molecule agonists of the RXR signaling pathway (AID 1159527; calls by dose curve; further: nearly all actives have a fitted effect of over 35% in size). The method, boiled down: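 Read-out: beta-lactamase FRET ratio (405 nm excitation, 460 and 530 nm emission) after 2 hr substrate loading at room temperature. Cells were RXR-alpha-UAS-bla HEK 293T treated with compounds for 16 hr in 2% charcoal-stripped FBS medium.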

A short description of assay [15]: qHTS assay to identify small molecule agonists of the RXR signaling pathway - cell viability counter screen (AID 1159529). The method, boiled down:
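HEK 293T RXRa-bla cells, 2% CS-FBS; 5 h settle; cpd 16 h 37 C, 5% CO2; CellTiter-Glo 30 min RT, luminescence. Tetraoctyl ammonium bromide as positive control.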

A short description of assay [16]: qHTS assay to identify small molecule agonists of the farnesoid-X-receptor (FXR) signaling pathway - cell viability counter screen (AID 743218). Further: nearly all actives have a fitted effect of over 45% in size. Further: potency means the concentration at half of the fitted maximal effect. An outline of the steps:
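Viability counter screen in the same wells: CellTiter-Glo luminescence, 30 min room-temperature incubation, measured after the beta-lactamase read. Cells were GeneBLAzer FXR-UAS-bla HEK 293T, compound-treated 16 h at 37C.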

Assay [17] in a line: qHTS assay to identify small molecule antagonists of the vitamin D receptor (VDR) signaling pathway - cell viability counter screen (AID 743225). Further: nearly all actives have a fitted effect of over 50% in size. An outline of the steps:
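Read-out: CellTiter-Glo luminescence measured 30 min after reagent addition at room temperature. Cells were VDR-bla HEK 293T exposed 16 h at 37C, 5% CO2, to compound with 3 nM final calcitriol agonist.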

The target in assay [18] is Bile acid receptor (Homo sapiens) (UniProt Q96RI1). Nature of the assay: qHTS assay to identify small molecule agonists of the farnesoid-X-receptor (FXR) signaling pathway (AID 743220; active means well fitted activation curve with a large enough effect in the signal ratio in the repeat runs, not every such curve was filed as active; the % refers to the signal ratio). The method, boiled down: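 FXR-UAS-bla HEK 293T cells carrying a UAS-driven beta-lactamase reporter were plated for 5 h at 37C/5% CO2, then exposed to DMSO-dissolved Tox21 10K compounds for 16 h at 37C. A LiveBLAzer B/G FRET substrate was loaded for 2 h at room temperature before fluorescence reading.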

The target is the same in assay [19]. Nature of the assay: qHTS assay to identify small molecule antagonists of the farnesoid-X-receptor (FXR) signaling pathway (AID 743217; active means well fitted inhibition curve with a large enough effect in the signal ratio in the repeat runs, not every such curve was filed as active; the % refers to the signal ratio). An outline of the steps:
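Antagonist mode: chenodeoxycholic acid at 50 uM final stimulates a UAS-driven beta-lactamase reporter in HEK 293T FXR-bla cells during 16 h, 37C compound exposure. Read-out is FRET substrate fluorescence after 2 h at room temperature.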

Values joined by “and” are separate entries in the source; they are usually repeats but may differ in a detail not shown here. Equal values may be shown once. Results filed as inconclusive are left out. Where a structure was tested more than once in an assay, its records may differ in their call. Active and inactive are the calls of the source. Unless noted, the call rests on the fitted dose curve; in most records, active means well fitted curve in the direction sought with a large enough effect in the repeat runs; inconclusive means weak or mixed curves; inactive means no such curve, though single readings can be large; an effect the other way counts as inactive or inconclusive.

Results on six compounds are retold here after PubChem BioAssay (Tox21).

Vitamin D3 receptor (Homo sapiens), sequence (P11473 whole entry, looked up): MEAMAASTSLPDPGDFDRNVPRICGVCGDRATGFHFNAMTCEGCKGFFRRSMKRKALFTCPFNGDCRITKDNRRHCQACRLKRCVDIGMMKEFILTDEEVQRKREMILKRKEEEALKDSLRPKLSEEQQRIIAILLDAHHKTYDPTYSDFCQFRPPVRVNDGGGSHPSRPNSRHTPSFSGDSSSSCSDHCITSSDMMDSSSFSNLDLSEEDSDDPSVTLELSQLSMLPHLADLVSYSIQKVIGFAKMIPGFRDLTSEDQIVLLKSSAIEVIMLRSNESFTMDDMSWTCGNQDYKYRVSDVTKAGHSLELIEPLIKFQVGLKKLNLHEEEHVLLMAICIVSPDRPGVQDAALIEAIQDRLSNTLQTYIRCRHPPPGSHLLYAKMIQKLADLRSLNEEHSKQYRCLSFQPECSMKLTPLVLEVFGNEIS
Retinoic acid receptor RXR-alpha (Homo sapiens), sequence (P19793 whole entry, looked up): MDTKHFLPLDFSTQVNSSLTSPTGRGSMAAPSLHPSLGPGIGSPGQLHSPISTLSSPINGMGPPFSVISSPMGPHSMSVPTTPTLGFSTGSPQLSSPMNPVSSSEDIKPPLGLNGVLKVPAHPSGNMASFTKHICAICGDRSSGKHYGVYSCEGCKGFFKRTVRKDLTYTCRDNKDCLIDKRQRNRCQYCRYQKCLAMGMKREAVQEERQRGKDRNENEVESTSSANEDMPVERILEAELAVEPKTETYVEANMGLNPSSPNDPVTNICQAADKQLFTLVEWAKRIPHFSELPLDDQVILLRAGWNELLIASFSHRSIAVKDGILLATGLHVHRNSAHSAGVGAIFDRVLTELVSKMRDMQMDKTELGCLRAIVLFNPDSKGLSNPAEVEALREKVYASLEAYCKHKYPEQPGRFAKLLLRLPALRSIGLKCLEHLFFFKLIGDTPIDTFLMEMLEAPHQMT
Bile acid receptor (Homo sapiens), sequence (Q96RI1 whole entry, looked up): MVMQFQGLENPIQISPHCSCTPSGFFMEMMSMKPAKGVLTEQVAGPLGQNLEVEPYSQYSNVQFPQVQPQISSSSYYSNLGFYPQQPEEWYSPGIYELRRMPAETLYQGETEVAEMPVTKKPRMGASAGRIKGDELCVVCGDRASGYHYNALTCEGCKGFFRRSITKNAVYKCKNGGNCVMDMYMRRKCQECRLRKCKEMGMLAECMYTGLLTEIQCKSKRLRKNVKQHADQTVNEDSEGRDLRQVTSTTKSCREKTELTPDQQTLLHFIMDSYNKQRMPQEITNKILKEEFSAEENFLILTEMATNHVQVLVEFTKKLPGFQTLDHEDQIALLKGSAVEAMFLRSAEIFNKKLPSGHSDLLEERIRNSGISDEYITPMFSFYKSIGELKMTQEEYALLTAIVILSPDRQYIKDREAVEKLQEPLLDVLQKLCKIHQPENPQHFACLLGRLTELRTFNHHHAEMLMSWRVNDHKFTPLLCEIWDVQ
Peroxisome proliferator-activated receptor delta (Homo sapiens), sequence (Q03181 whole entry, looked up): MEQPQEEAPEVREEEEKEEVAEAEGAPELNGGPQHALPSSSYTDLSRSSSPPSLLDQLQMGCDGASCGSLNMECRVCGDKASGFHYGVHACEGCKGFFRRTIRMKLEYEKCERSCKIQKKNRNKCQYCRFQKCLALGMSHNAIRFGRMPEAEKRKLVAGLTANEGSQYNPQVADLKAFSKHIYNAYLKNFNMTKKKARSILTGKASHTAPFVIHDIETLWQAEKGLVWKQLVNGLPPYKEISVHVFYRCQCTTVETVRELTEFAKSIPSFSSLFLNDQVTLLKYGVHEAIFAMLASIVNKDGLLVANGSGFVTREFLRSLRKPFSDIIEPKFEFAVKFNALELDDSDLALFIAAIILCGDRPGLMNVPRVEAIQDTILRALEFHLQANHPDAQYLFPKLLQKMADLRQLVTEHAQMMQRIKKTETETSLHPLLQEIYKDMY

Turning to `c1ccc(CSCc2ccccc2)cc1`, the Potency result in assay [1], in assay [2], in [3], in assay [4], in [5] and in [6] was “inactive” each time. Moreover, the Potency result in assay [7], in assay [9], in assay [10], in assay [11], in assay [12] and in assay [13] was “inactive” in each case. The Potency entry in assay [14] and in assay [15] was “inactive” throughout. In assay [8], the compound was called inactive.

With `O=c1cc(-c2ccc(O)cc2)oc2cc(O)cc(O)c12`, the Potency entry in [1], in [2], in assay [16], in [4], in assay [7] and in assay [17] was “inactive” in each case. Also, the Potency result in [9], in assay [10], in assay [12] and in assay [15] was “inactive” throughout. Also, the Potency entry in assay [3] was “inactive and 17.4 µM (active)”. Further, the compound was called inactive in assay [8].

For `CCCCC(CC)COP(=O)(O)OCC(CC)CCCC` (stereo not given), the Potency entry in assay [2], in [18], in assay [4], in [10] and in assay [12] was “inactive” throughout. The Potency in [16] is 55 µM (active) and 43.6 µM (active); in assay [7], 55 µM (active); in [9] it was 55 µM (active) and 49 µM (active); in assay [11], 54.6 µM (active) and 48.6 µM (active). In addition, in [8], the compound was classed as inactive.

Turning to `NC(=O)CC[C@@H]1NC(=O)[C@H](Cc2ccccc2)NC(=O)[C@H](Cc2ccc(O)cc2)NC(=O)CCSSC[C@@H](C(=O)N2CCC[C@H]2C(=O)N[C@@H](CCCN=C(N)N)C(=O)NCC(N)=O)NC(=O)[C@H](CC(N)=O)NC1=O`, the Potency result in assay [2], in assay [16], in [4], in assay [5], in assay [7] and in assay [17] was “inactive” throughout. For the same compound, the Potency result in [9], in [10], in assay [11], in assay [12], in assay [13] and in [14] was “inactive” throughout. In assay [15], the Potency result is “inactive”. The result in assay [8] was inactive.

On to `NNC(=O)c1cccc(C(=O)NN)c1`, for which the Potency result in assay [1], in [2], in assay [3], in [19], in [16] and in [18] was “inactive” throughout. In addition, the Potency result in assay [4], in assay [5], in assay [7], in [17], in assay [9] and in assay [10] was “inactive” in each case. In addition, the Potency entry in [11], in [12], in [13], in [14] and in assay [15] was “inactive” each time. Moreover, in assay [8], the compound was called inactive.

Regarding `CCCC1O[C@@H]2C[C@H]3[C@@H]4CCC5=CC(=O)C=C[C@]5(C)[C@H]4[C@@H](O)C[C@]3(C)[C@]2(C(=O)CO)O1` (stereo not given in full), the Potency result in assay [1], in assay [2], in assay [3], in [19], in assay [16] and in assay [18] was “inactive” in each case. For the same compound, the Potency result in [4], in assay [5], in assay [7], in assay [17], in assay [9] and in assay [10] was “inactive” each time. Moreover, the Potency result in assay [12] and in assay [15] was “inactive” in each case. Also, in [8], the compound was classed as inactive. Further, the Potency in assay [11] was 48.6 µM (active).
